Bioassay records from PubChem BioAssay.
TrxR1 substrate: rat thioredoxin reductase 1 substrate activity; purified TrxR1 substrate turnover, NADPH consumption readout; Potency, µM (series often up to 114 µM); AID 588456; 390,000 compounds, 0.01% hits; O89049; also: nearly all actives have a fitted effect of over 50% in size
Target sequence (O89049 whole entry, looked up): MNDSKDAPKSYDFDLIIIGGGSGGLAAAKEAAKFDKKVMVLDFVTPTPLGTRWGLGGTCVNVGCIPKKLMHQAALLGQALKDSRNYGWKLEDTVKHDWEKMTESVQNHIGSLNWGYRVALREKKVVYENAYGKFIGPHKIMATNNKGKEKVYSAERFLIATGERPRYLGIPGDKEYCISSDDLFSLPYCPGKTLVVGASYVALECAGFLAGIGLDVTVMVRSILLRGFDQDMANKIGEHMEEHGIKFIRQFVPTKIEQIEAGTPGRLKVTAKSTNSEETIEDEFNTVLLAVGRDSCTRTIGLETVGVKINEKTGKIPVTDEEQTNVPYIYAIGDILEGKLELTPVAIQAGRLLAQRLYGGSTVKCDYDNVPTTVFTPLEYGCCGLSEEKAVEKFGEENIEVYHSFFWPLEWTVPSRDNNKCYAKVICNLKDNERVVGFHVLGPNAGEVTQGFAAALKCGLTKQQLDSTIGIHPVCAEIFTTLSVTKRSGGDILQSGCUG
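Rat TrxR1, dispensed at 90 nM, was prereduced with 400 uM NADPH (final) for 5 min at ~22 deg C, then incubated with compound 15 min before 400 uM selenite. A first-read NADPH fluorescence drop versus no-compound background flagged substrates.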
IDH1 R132H inh: human IDH1 R132H inhibition; IDH1-R132H enzyme, NADPH consumption, diaphorase/resazurin fluorescence; 390,000 compounds, 0.093% hits; AID 602179; Potency, µM (highest dose often 76.6 µM), actives largely listed as inhibitors; also: nearly all actives have a fitted effect of over 65% in size
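IDH1-R132H (0.5 ug/mL) preincubated 30 min with compound, then NADPH (0.016 mM) and alpha-KG (2 mM) added; 80 min at RT, pH 7.5. Remaining NADPH coupled via diaphorase/resazurin to fluorescence (540/590 nm); concentration-response curves normalized to no-enzyme control.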
GLS inhibitor: glutaminase GLS (human) inhibition; GLS enzymatic activity, qHTS titration; Potency, µM (highest dose often 45.5 µM), actives largely listed as inhibitors; 410,000 compounds, 0.21% hits; AID 624170
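hKGA in 45 mM KH2PO4 pH 8.2, 0.02% Tween-20 with pin-transferred compounds; 1 mM L-glutamine (stock) plus glutamate oxidase/HRP/Amplex Red coupling added. Fluorescence read initially and after 30 min at RT.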
TrxR1 inh-1: rat TrxR1 inhibition | O89049 | Potency, µM (series often up to 114 µM), most hits filed as inhibitors | recombinant rTrxR1, NADPH fluorescence consumption, selenite substrate | 390,000 compounds, 1% hits; also: nearly all actives have a fitted effect of over 65% in size
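Rat TrxR1 (90 nM in the dispensed reagent) was pre-reduced with 400 uM NADPH for 5 min at room temperature, then incubated with compound for 15 min. After 400 uM selenite was added, NADPH fluorescence (Ex 340/Em 450 nm) was followed for 8 min.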
GR counterassay: inhibits human glutathione reductase in TrxR1 counterassay; purified GR, DTNB reduction absorbance 405 nm kinetic; AID 652020; 55 tested, under 10 active; shares compounds with TrxR1 inh-1; activity change, negative = inhibition, % at 57.1 µM
TrxR1 inh-2: blocks rat thioredoxin reductase 1 in hit validation. recombinant TrxR1, NADPH fluorescence consumption, selenite substrate. 55 compounds, 50% hits. Potency, µM, most hits filed as inhibitors. shares compounds with TrxR1 inh-1. AID 652023
TrxR1 insulin: TrxR1 inhibitors: insulin reduction mechanism-of-action test; shares compounds with TrxR1 inh-1; TrxR1 Trx-coupled insulin reduction, NADPH absorbance 340 nm; Potency, µM; 55 compounds, 20% hits;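 active = compounds with a measured potency under 100 micromolar; inconclusive = filed, but no rule given; inactive = potency at or above that, or unmeasurable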
TrxR1 inh-3: rat thioredoxin reductase 1 inhibition, DTNB assay; shares compounds with TrxR1 inh-1; purified TrxR1, DTNB reduction, A412; Potency, µM; 55 compounds, 90% hits; AID 652256;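 active = a half-inhibiting concentration could be measured and was below 100 µM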
Large screens that a line does not name were inactive (follow-up assays come after a bar, where shown). The list is not random: actives were taken first. Their share in the collection is about 1.2%. Unless noted, calls follow the shape of the dose curve; as a rule, active = well fitted curve in the direction sought with a large enough effect; inconclusive = small, poorly fitted or top-dose-only effect, or another doubt; inactive = no such curve, though single readings can be large; an effect the other way counts as inactive or inconclusive.

CC1=C(C(=O)NCc2ccccc2Cl)C2(CCCCCC2)OC1=O	none
Cc1nc(SCC(=O)c2ccccc2)c(C#N)c(-c2ccco2)c1C(=O)NCc1ccco1	TrxR1 inh-1 50µM
COc1cc(C(c2nnnn2C2CCCC2)N2CCc3ccccc3C2)ccc1O (stereo not drawn)	TrxR1 inh-1 2µM | GR counterassay inactive | TrxR1 inh-2 2.1 | TrxR1 insulin inactive | TrxR1 inh-3 0.71µM
Cc1ccc(Sc2c([N+](=O)[O-])c(=O)n(C)c3ccccc23)cc1	TrxR1 inh-1 2µM
CCOC(=O)c1cccc(NC(=O)c2cc3cc4ccc(C)cc4nc3o2)c1	none
Cc1ccc(S(=O)(=O)/N=C2/NC(=O)/C(=C/c3ccc(Br)o3)S2)cc1	TrxR1 inh-1 28µM
CNc1cncc(-c2ccc(C)cc2)n1	none (no result: TrxR1 substrate, IDH1 R132H inh, TrxR1 inh-1)
Cc1c(NC2=C(Cl)C(=O)N(c3ccccc3)C2=O)c(=O)n(-c2ccccc2)n1C	TrxR1 inh-1 3.2µM | GR counterassay inactive | TrxR1 inh-2 2.7 | TrxR1 insulin inactive | TrxR1 inh-3 inactive
COc1ccc(OC)c(CN2CCN(C(=O)c3cccc4ccccc34)CC2)c1	none
COc1cccc(CN2C(=O)c3ccccc3Sc3ccc(C(=O)NCc4ccccc4)cc32)c1	none
Cn1c(=O)c(C(=O)c2ccccc2)nc2ccccc21	GLS inhibitor 11µM
CCNc1ccc(Br)cc(C(=O)/C=C/c2c(Cl)cccc2Cl)c1=O	TrxR1 inh-1 inconclusive
Cc1ccc(SC(=O)c2c(C)noc2-c2cc(C)on2)cc1	TrxR1 inh-1 39.8µM
NC(=O)c1c(N)sc2c1CCCCC2	none
CCN(C(=O)c1sc2nc3n(c(=O)c2c1C)CCCCC3)c1ccc(OC)cc1	TrxR1 inh-1 71µM
CN(C)c1ccc(/C=C2\C=Nc3ccccc32)cc1	none (no result: IDH1 R132H inh, GLS inhibitor)
CC[C@H](C)[C@H](NC(=O)[C@H](CO)NC(=O)[C@H](CC(N)=O)NC(=O)[C@H](CC(C)C)NC(=O)[C@H](Cc1ccc(O)cc1)NC(=O)[C@H](CCCCN)NC(=O)[C@H](CCCCN)NC(=O)[C@@H](NC(=O)[C@H](C)NC(=O)[C@H](CCSC)NC(=O)[C@H](CCC(N)=O)NC(=O)[C@H](CCCCN)NC(=O)[C@H](CCCNC(=N)N)NC(=O)[C@H](CC(C)C)NC(=O)[C@H](CCCNC(=N)N)NC(=O)[C@@H](NC(=O)[C@H](Cc1ccc(O)cc1)NC(=O)[C@H](CC(N)=O)NC(=O)[C@H](CC(=O)O)NC(=O)[C@@H](NC(=O)[C@H](Cc1ccccc1)NC(=O)[C@@H](NC(=O)[C@H](C)NC(=O)[C@H](CC(=O)O)NC(=O)[C@H](CO)NC(=O)[C@@H](N)Cc1c[nH]cn1)C(C)C)[C@@H](C)O)[C@@H](C)O)C(C)C)C(=O)N[C@@H](CC(C)C)C(=O)N[C@@H](CC(N)=O)C(=O)O	none (no result: TrxR1 substrate, IDH1 R132H inh, TrxR1 inh-1)
S=C(c1ccc(-c2ccc(Cl)c(Cl)c2)o1)N1CCOCC1	TrxR1 inh-1 28µM
Cc1ccc(-c2n[nH]c3c2C(c2cccs2)N(c2ccc(Cl)cc2)C3=O)cc1 (stereo not drawn)	none
N#C/C(=C\c1ccc(-c2cc(Cl)ccc2Cl)o1)C(=O)Nc1cccc2ncccc12	TrxR1 inh-1 inconclusive (no result: IDH1 R132H inh, GLS inhibitor)
Cn1cnc(Sc2ncnc3nc[nH]c23)c1[N+](=O)[O-]	none
CC(=O)Nc1ccccc1-c1nc2ccccc2n(CC(=O)Nc2cccc(C)c2C)c1=O	none
CCC(=O)N1CCc2cc(CNC(=O)C(CC)c3ccccc3)ccc21 (stereo not drawn)	none
CN(C)Cc1cc(O)c(CN(C)C)cc1O	GLS inhibitor 14.1µM, TrxR1 inh-1 14.1µM
O=C(c1coc(=O)c(Br)c1)N1CCC(C(O)(c2ccccc2)c2ccccc2)CC1	none
O=C(CSc1nnc(NC(=O)C2CC(=O)N(c3ccc(F)cc3)C2)s1)NCc1ccco1 (stereo not drawn)	TrxR1 inh-1 32µM
N#CC(C#N)=C1C=CC=CN1/C(=C\c1ccccc1)C(=O)c1cccs1	TrxR1 inh-1 0.45µM
O=C(CN1C(=O)NC2(CCCC2)C1=O)Oc1ccc2ccc(=O)oc2c1	TrxR1 inh-1 79µM
COc1ccc(S(=O)(=O)N(CC(=O)NCCSc2ccccc2)c2ccc(Cl)cc2)cc1	none
CC1CCN(c2ccc(-c3cccc(NS(=O)(=O)c4ccc(Cl)s4)c3)nn2)CC1	none
Nc1ccc(OC(=O)Nc2ccc(O)cc2)cc1	GLS inhibitor 14µM
COc1ccc(CCN2C(=O)CN(Cc3ccccc3)CC2=O)cc1OC	none
CC/C=C(/C(=O)N[C@@H]1C(=O)N2C(C(=O)OCOC(=O)C(C)(C)C)=C(COC(N)=O)CS[C@H]12)c1csc(N)n1	none (no result: TrxR1 substrate, IDH1 R132H inh, TrxR1 inh-1)
CC(=O)C1=C(c2ccccc2)NC(=S)NC1c1cc(Cl)c(OC(C)C)c(Cl)c1 (stereo not drawn)	none
CC(=O)N(C1=C(N2CCOCC2)C(=O)c2ccccc2C1=O)c1ccc(C(=O)O)cc1	TrxR1 inh-1 7.9µM
O=S1(=O)C=C(Sc2nc3cc(Cl)ccc3o2)c2ccccc21	TrxR1 inh-1 2.8µM
Cc1ccccc1NC(=S)NC(=O)CCc1ccccc1	TrxR1 inh-1 13µM | GR counterassay inactive | TrxR1 inh-2 3 | TrxR1 insulin inactive | TrxR1 inh-3 36µM
O=C(COC(=O)c1cc(S(=O)(=O)N2CCOCC2)ccc1F)Nc1cc([N+](=O)[O-])ccc1F	none
Cc1ccc2c(c1)c(=O)c1c3n2CCN(C(=O)CCl)C3CC1 (stereo not drawn)	TrxR1 inh-1 14µM
O=C(c1ccccc1)[C@@H]1[C@@H]2C(=O)N(c3ccc(F)cc3)C(=O)[C@@H]2C2CCCN21 (stereo partly drawn)	TrxR1 inh-1 50µM | GR counterassay inactive | TrxR1 inh-2 inconclusive | TrxR1 insulin inactive | TrxR1 inh-3 7.4µM
CC(C(=O)Nc1ccc(C(=O)O)c(O)c1)N1C(=O)/C(=C\c2ccco2)SC1=S (stereo not drawn)	GLS inhibitor 17.8µM
N#Cc1c2c(c(Cl)n3c1nc1ccccc13)CCCC2	TrxR1 inh-1 3.5µM (no result: IDH1 R132H inh, GLS inhibitor)
CN(CC(=O)Nc1ccc(N2CCOCC2)cc1)CC(=O)Nc1ccc(N2CCOCC2)cc1	none
CN(C)Cc1cc(C(C)(C)C)cc(C(C)(C)C)c1O	none
CCCC(O)c1nc2ccccc2n1CCCCOc1ccc(OC)cc1 (stereo not drawn)	none
Cc1ccc(C)c(S(=O)(=O)c2c(C)cc(C)nc2Cl)c1	none
COc1ccc(C2c3c(-c4ccc(F)cc4)n[nH]c3C(=O)N2c2ccccc2)cc1OC (stereo not drawn)	none
COc1ccc(C(C(=O)NC2CCCCC2)N(C(=O)Cc2c[nH]c3ccccc23)c2ccccc2C)cc1OC (stereo not drawn)	none
C[C@H]1C(=O)N(S(=O)(=O)c2ccc([N+](=O)[O-])cc2)[C@H]1c1ccc(F)cc1	none (no result: IDH1 R132H inh, GLS inhibitor)
